PubChem BioAssay (Tox21)
Records with an inconclusive call do not appear. The source made the active and inactive calls. Unless noted, the call rests on the fitted dose curve; in most records, active means well fitted curve in the direction sought with a large enough effect in the repeat runs; inconclusive means weak or mixed curves; inactive means no such curve, though single readings can be large; an effect the other way counts as inactive or inconclusive.

Assays:
[1] = qHTS assay to identify small molecule agonists of the NFkB signaling pathway - cell viability counter screen (AID 1159515; calls by dose curve; further: series mostly up to about 61 µM; nearly all actives have a fitted effect of over 55% in size)
Summary of the method: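 Parallel cytotoxicity counter screen in ME-180 cells carrying an NFkB-response-element beta-lactamase reporter, 2,000 cells/well. Compound exposure lasted 5 hr at 37 C, 5% CO2. Cell viability was quantified by CellTiter-Glo luminescence.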

[2] = qHTS assay to identify small molecule agonists of the endoplasmic reticulum stress response signaling pathway (AID 1159516; active means well fitted activation curve with a large enough effect in the signal ratio in the repeat runs, not every such curve was filed as active; the % refers to the signal ratio)
Summary of the method: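 Using a HeLa line with an ESRE-driven beta-lactamase gene, agonist activity was measured by FRET substrate fluorescence (460 and 530 nm emission) after cells were treated with compounds for 5 hr at 37 C and 5% CO2.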

[3] = qHTS assay to identify small molecule agonists of the endoplasmic reticulum stress response signaling pathway - cell viability counter screen (AID 1159517; calls by dose curve;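 further: HeLa cells carrying an ER stress response element beta-lactamase reporter; series mostly up to about 61 µM; nearly all actives have a fitted effect of over 50% in size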)
Summary of the method: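 ESRE-bla HeLa cells (1,500/well) were plated overnight at 37 C and exposed to compounds for 5 hr. After the 2 hr beta-lactamase substrate read, CellTiter-Glo went into the same wells, and luminescence was read after 30 min at room temperature.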

[4] = target: Nuclear receptor ROR-gamma (Homo sapiens) (UniProt P51449); experiment: qHTS assay to identify small molecule antagonists of the retinoid-related orphan receptor gamma (ROR-gamma) signaling pathway (AID 1159521;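 further: CHO cells with doxycycline inducible ROR-gamma driving an RORE luciferase reporter; top concentration of the series differs between compounds; nearly all actives have a fitted effect of over 50% in size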)
Summary of the method: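 Inducible-expression reporter assay: doxycycline (1 uM final) switched on RORγ in CHO cells bearing a ROR response element-luciferase construct, with test compounds present from 2 h beforehand. Decreased luminescence after 16 h defined antagonist activity.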

[5] = qHTS assay to identify small molecule agonists of the AP-1 signaling pathway - cell viability counter screen (AID 1159525; calls by dose curve; further: nearly all actives have a fitted effect of over 55% in size)
Summary of the method: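 Intracellular ATP by Cell Titer Glo luminescence (30 min, RT) in the same ME-180 AP-1-bla wells after the 5 h compound exposure at 37 °C. Normalised to tetra n-octyl ammonium bromide and DMSO controls.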

[6] = qHTS assay to identify small molecule agonists of the AP-1 signaling pathway (AID 1159526; calls by dose curve)
[7] = target: Retinoic acid receptor RXR-alpha (Homo sapiens) (UniProt P19793); experiment: qHTS assay to identify small molecule agonists of the RXR signaling pathway (AID 1159527; calls by dose curve; further: nearly all actives have a fitted effect of over 35% in size)
Retinoic acid receptor RXR-alpha (Homo sapiens), sequence (P19793 whole entry, looked up): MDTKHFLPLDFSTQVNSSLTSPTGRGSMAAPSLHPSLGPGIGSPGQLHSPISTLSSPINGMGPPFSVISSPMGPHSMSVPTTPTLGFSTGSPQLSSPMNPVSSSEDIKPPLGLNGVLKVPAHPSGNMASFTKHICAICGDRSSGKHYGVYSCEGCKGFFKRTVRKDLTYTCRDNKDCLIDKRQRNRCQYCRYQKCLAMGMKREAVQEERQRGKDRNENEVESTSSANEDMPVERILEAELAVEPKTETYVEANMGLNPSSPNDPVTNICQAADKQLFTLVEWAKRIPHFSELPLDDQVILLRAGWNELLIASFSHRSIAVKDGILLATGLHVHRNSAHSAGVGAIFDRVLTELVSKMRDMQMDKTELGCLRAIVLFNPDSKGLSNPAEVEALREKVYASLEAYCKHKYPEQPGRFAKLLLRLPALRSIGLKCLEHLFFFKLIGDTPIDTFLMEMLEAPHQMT
Summary of the method: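 Compounds in DMSO were added to RXR-alpha-UAS-bla HEK 293T cells kept in 2% charcoal-stripped serum, and incubated 16 hr at 37 C with 5% CO2. Reporter signal came from a 2 hr B/G FRET substrate step.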

[8] = qHTS assay to identify small molecule agonists of the RXR signaling pathway - cell viability counter screen (AID 1159529); further: series mostly up to about 77 µM; nearly all actives have a fitted effect of over 50% in size
Summary of the method: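 Counter screen: CellTiter-Glo luminescence. Cells: RXR-alpha-UAS-bla HEK 293T. Medium: 2% charcoal-stripped FBS. Treatment: 16 h, 37 C. Reagent incubation: 30 min, RT.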

[9] = qHTS assay to identify small molecule antagonists of the retinoic acid receptor (RAR) signaling pathway (AID 1159552; further: nearly all actives have a fitted effect of over 50% in size)
Summary of the method: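 Antagonism of retinol-induced RARE reporter activity was measured in C3RL4 cells. Exposure to compounds and 1 uM final retinol lasted 6 hr at 37 C, with luminescence as endpoint.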

[10] = qHTS assay to identify small molecule antagonists of the estrogen related receptor (ERR) signaling pathway from Tox21 library - cell viability counter screen (AID 1224834); further: nearly all actives have a fitted effect of over 30% in size
Summary of the method: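 Compounds in DMSO were pinned onto ERR cells that had been incubated for 6 h, and the plates were held at 37 C for 17.5 h. CellTiter-Fluor reagent was then added and fluorescence was measured after 30 min.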

[11] = qHTS assay to identify small molecule antagonists of the retinoid acid receptor (RAR) signaling pathway - cell viability counter screen (AID 1159551); further: nearly all actives have a fitted effect of over 35% in size
Summary of the method: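 ATP-based viability, C3RL4 cells, 6 h at 37 C with 1 uM final retinol co-added after compound; luminescence read 30 min post CellTiter-Glo, RT.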

[12] = qHTS assay to identify small molecule antagonists of the vitamin D receptor (VDR) signaling pathway - cell viability counter screen (AID 743225); further: nearly all actives have a fitted effect of over 50% in size
Summary of the method: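 Same-well multiplex: following 16 h treatment of HEK 293T cells carrying a UAS-driven beta-lactamase reporter with compound and agonist (3 nM final), and a 2 h FRET substrate step, CellTiter-Glo was added and luminescence read after 30 min.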

[13] = qHTS assay to identify small molecule antagonists of the retinoid-related orphan receptor gamma (ROR-gamma) signaling pathway - cell viability counter screen (AID 1159520); further: nearly all actives have a fitted effect of over 50% in size
Summary of the method: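 Cytotoxicity was read from cellular ATP (CellTiter-Glo luminescence) after 16 hr at 37 C with 1 uM doxycycline induction. The inducer was added 2 hr after compound transfer to Tet-on ROR gamma CHO cells.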

[14] = qHTS assay to identify small molecule agonists of the retinoic acid receptor (RAR) signaling pathway (AID 1159553)
Summary of the method: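 Quantitative high-throughput format: the Tox21 10K library was tested on C3RL4 RARE-luciferase cells for 6 hr at 37 C and 5% CO2, with luminescence measured after a 30 min room-temperature reagent step.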

[15] = qHTS assay to identify small molecule antagonists of the estrogen related receptor (ERR) signaling pathway - cell viability counter screen (AID 1224818);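 further: series mostly up to about 46 µM; viability measured after 17.5 h of compound exposure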
Summary of the method: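 Quantitative high-throughput viability counter screen in ERR cells. Compounds (DMSO) incubated 17.5 h at 37 C; read-out was CellTiter-Fluor fluorescence.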

[16] = qHTS assay to identify small molecule antagonists of the estrogen related receptor signaling pathway with the pleiotropic PPARgamma coactivator (PGC) cell viability counter screen (AID 1224822; further: series mostly up to about 46 µM)
Summary of the method: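 Cytotoxicity in the PGC/ERR cell line is assessed with CellTiter-Fluor, read as fluorescence intensity 30 min after reagent addition, following 17.5 h compound treatment at 37 C.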

Measured: Potency

CC(C)c1ccc2ncccc2c1
not listed: [11] | [12] | [13] | [14] | [15] | [16]
inactive: all other assays above

CC(=O)C1CCCCC1=O (configuration not stated)
inactive: [1] | [2] | [3] | [4] | [5] | [6] | [7] | [11] | [10]

COCCOCC(OC)OC
inactive: [1] | [2] | [3] | [4] | [5] | [6] | [7] | [8] | [10]

CN(C)[C@@H]1C(=O)C(C(=O)NCN2CCCC2)=C(O)[C@@]2(O)C(=O)C3=C(O)c4c(O)cccc4[C@@](C)(O)C3C[C@@H]12 (some centres not stated)
not listed: [9] | [13] | [14] | [15] | [16]
inactive: all other assays above

CCCCCCC1CCC(=O)O1 (configuration not stated)
not listed: [7] | [8] | [12] | [14] | [15] | [16]
inactive: all other assays above

CC(=O)c1ccccc1[N+](=O)[O-]
inactive: [1] | [2] | [3] | [4] | [5] | [6] | [14] | [10]

Nc1ccccn1
not listed: [13] | [15] | [16]
inactive: all other assays above

O=C(O)c1cc(C(=O)O)cc(C(=O)O)c1
not listed: [9] | [13] | [15] | [16]
inactive: all other assays above

CCOC(=O)c1cnc2c(cnn2CC)c1NN=C(C)C
not listed: [9] | [13] | [14]
inactive: all other assays above

CC/C=C\CCOC(C)OCC (configuration not stated)
not listed: [9] | [10] | [13] | [14] | [15] | [16]
inactive: all other assays above

Cc1ccc(C(=O)c2ccc(CC(=O)O)n2C)cc1
not listed: [9] | [13] | [15] | [16]
inactive: all other assays above

CC(C)CCCO
not listed: [8] | [9] | [11] | [13] | [15] | [16]
inactive: all other assays above

CCCCOCCOC(=O)COc1cc(Cl)c(Cl)cc1Cl
not listed: [7] | [8] | [14] | [15] | [16]
inactive: all other assays above

CCOC(=O)C(=O)CCCCCCl
not listed: [7] | [9] | [13] | [14] | [15] | [16]
inactive: all other assays above

COCCOC[C@H](CC1(C(=O)NC2CCC(C(=O)O)CC2)CCCC1)C(=O)Oc1ccc2c(c1)CCC2 (some centres not stated)
not listed: [2] | [10] | [15] | [16]
inactive: all other assays above

CCN(CC#N)c1cccc(C)c1
not listed: [13] | [14] | [15] | [16]
inactive: all other assays above

CCN1CCOCC1
not listed: [13] | [15] | [16]
inactive: all other assays above

O=Cc1cccc(Br)c1
not listed: [13] | [14] | [15] | [16]
inactive: all other assays above

C=COCC1CCC(COC=C)CC1 (configuration not stated)
not listed: [9] | [13] | [14] | [15] | [16]
inactive: all other assays above

CC1=C(C/C=C(\C)CCC[C@H](C)CCC[C@H](C)CCCC(C)C)C(=O)c2ccccc2C1=O
not listed: [9] | [12] | [13] | [14] | [15] | [16]
inactive: all other assays above

NC(=O)Cc1cccc2ccccc12
inactive: [1] | [2] | [3] | [4] | [5] | [6] | [7] | [8] | [11]
